In all, about 420,000 compounds went through this assay and about 64,000 (15%) were called active. About 27% were inconclusive and are not listed. Only a sample is shown. A number with no mark means an inactive call. Calls follow the shape of the dose curve; as a rule, active = well fitted inhibition curve with a large enough effect; inconclusive = small, poorly fitted or top-dose-only effect; inactive = flat fitted curve, though single readings scatter.
assay: qHTS for Inhibitors of human tyrosyl-DNA phosphodiesterase 1 (TDP1): qHTS in cells in absence of CPT; conditions: DT40 Tdp1-/- hTDP1 cells, no CPT, ATP luminescence, 48 h; activity change, negative = growth inhibition: at 46.2 µM (top of the series); also: nearly all actives have a fitted effect of over 55% in size
How it was run: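 Compound effects on proliferation are scored in DT40 Tdp1-/-;hTDP1 cells in the absence of CPT. ATP levels (CellTiter-Glo luminescence) are recorded after a ≥48 hr, 37 °C incubation.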
% is scaled to controls: 0 for no effect and ±100 for the full control effect; potency is read from the fitted curve at half-maximal effect.

Compound	activity change, negative = growth inhibition [%]	Potency
Cc1ccccc1NC(=O)Cc1nc(COC(=O)c2ccc(C(F)(F)F)cc2)cs1	-18.3	
CC1=NN(C(=O)Cc2ccc(C)cc2)C(O)(c2cccnc2)C1 (centres undefined)	-17.6	
COc1cccc(C(=O)Nc2cccnc2)c1OC	3.25	
Cc1nn(Cc2ccc(F)cc2)c(C)c1NC(=O)c1cc(CC(C)C)on1		20.6 µM (active)
NS(=O)(=O)c1cccc(NC(=O)COC(=O)/C=C/c2ccco2)c1	-3.67	
CN(Cc1cc2cc(F)ccc2[nH]1)Cc1nc(-c2cnccn2)no1	-4.72	
C#CCOCCOCCOCCNc1nc(N2CCN(C(=O)[C@H](CCC(=O)O)n3cc(CN)nn3)CC2)nc(N2CCN(C(=O)[C@H](CCC(=O)O)n3cc(CN)nn3)CC2)n1	-1.32	
COc1ccc(CN2CC(C(=O)NCCc3ccc(Cl)cc3)CC2=O)cc1 (centres undefined)	6.36	
Cc1cccc(C(=O)OCC(=O)NC(C)C2CC3CCC2C3)c1O (centres undefined)		16.4 µM (active)
COc1ccc(-c2cc(=O)oc3cc(OCC(=O)N[C@@H](Cc4c[nH]c5ccccc45)C(=O)O)ccc23)cc1	0.178	
C=CCn1c(COc2ccc(F)cc2)nnc1SCC(=O)Nc1cccc(S(N)(=O)=O)c1	8.91	
O=C(Nc1cccc2ncccc12)c1ccc(-c2ccc(Cl)cc2Cl)o1		20.6 µM (active)
COC(=O)[C@@H]1C[C@H](NC(=O)c2ccccc2C(F)(F)F)CN1Cc1cccc(O)c1	-9.99	
CCC(=O)Nc1ccc2c(c1)nc(CCN1CCN(C)CC1)n2C	1.99	
NC(=O)CSc1nnc(NC(=O)c2ccc(Br)o2)s1	-14.2	
CSCCC(=O)N1CCCC(CNC(=O)c2ccccc2Cl)C1 (centres undefined)	-18.6	
O=C(Nn1c(-c2ccc(Cl)cc2)nc2ccccc2c1=O)c1cccnc1Cl	2.46	
CCc1ccc(CCC(=O)Nc2ccc(S(N)(=O)=O)cc2)o1	-3.63	
CSc1ncnc2c1ncn2CC(=O)C1CCC2C3CCC4=CC(=O)CCC4(C)C3CCC12C (centres undefined)		5.8 µM (active)
Cn1c(N)c(C(=O)COC(=O)c2ccc3ccccc3c2)c(=O)n(C)c1=O	-16.8	
Cc1sc2ncnc(N3CCC(C(=O)NNC(=O)c4ccc(F)cc4)CC3)c2c1C		16.4 µM (active)
Cc1ccc(S(=O)(=O)N2CCC(C(=O)N3CCCCCCC3)CC2)cc1		20.6 µM (active)
CC(=NNC(=O)c1ccc2nc[nH]c2c1)c1ccc(Br)cc1	-25.5	

Compound	activity change, negative = growth inhibition [%]	Potency
CCC(C)[C@@H](C(=O)N1CCNCC1)n1cc(CCCCN)nn1 (some centres undefined)	-5.37	
CN1C2CCC1CC(NC(=O)c1ccc([N+](=O)[O-])cc1)C2 (centres undefined)	-21.8	
COc1ccc(CCNc2nc3c(-c4cccc(F)c4)nnn3c3ccccc23)cc1OC	-25.8	
Cc1cc(C)c(OCC(=O)N/N=C/c2ccco2)c(C)c1		16.4 µM (active)
CC(=O)c1cccc(NC(=O)C2CCCN(S(=O)(=O)c3cccc4nonc34)C2)c1 (centres undefined)	-27.5	
CN1CCN(C(=O)C2=C[C@H](c3ccc4c(c3)OCO4)C[C@H](OCc3ccc(CO)cc3)O2)CC1	-15.1	
CN(C)C(=O)[C@@H]1C[C@@H](Sc2nc3ccccc3[nH]2)CN1Cc1ccc(Cl)cc1	-22.1	
O=C(NCc1ccco1)C(=O)c1cn(CC(=O)N2CCCCCC2)c2ccccc12	-8.99	
CC(=O)c1ccc(NC(=O)C2CCCN2S(=O)(=O)c2cccs2)cc1 (centres undefined)	-19.4	
CCN(CC)CCCN=Cc1c(O)n(-c2ccc(C)cc2)c(=O)c2ccccc12	-22.5	
C[C@H]1CC[C@]2(O[C@@H](CCO)C[C@@H](O)[C@@H]2O)O1	-14.8	
COC(=O)CN1C(=O)N/C(=C/c2ccc(OC)c(C)c2OC)C1=O	0.0276	
CCOC(=O)c1c(NC(=O)NC(C)(C)C)sc2c1CCN(C)C2	-0.308	
O=C1NC[C@H](CCCCN2CCN(CCc3ccccc3)C(=O)C2=O)N(CC2CCCCC2)C1=O	-18.5	
Cc1ccc(NC(=O)Cn2nnc3sc4c(c3c2=O)CCC(C)C4)cc1 (centres undefined)	-79.2	
O=C(Oc1ccc(Br)cc1)c1cccnc1	-13.7	
CCc1cccc(OC2OC(CO)C(O)C(O)C2NC(C)=O)c1 (centres undefined)	-2.2	
O=C(NCc1ccco1)C(c1ccncc1)N(C(=O)Cn1nnc2ccccc21)c1ccccc1 (centres undefined)	-4.11	
O=C(CN1CCCCC1)Nc1ccccc1Cl	5.93	
N#CCCN(CCC#N)c1nnc(-c2ccccc2)s1	-4.74	
COc1ccc2c(C(=O)c3ccc(C)cc3)n(CCC(N)=O)[n+]([O-])c2c1	-12.7	
CCOc1cc(/C=N/O)cc(Br)c1OC	-23.1	
CCCCOc1ccc(N(CC(=O)NC(C)C)C(=O)CCC(=O)Nc2ccccn2)cc1	-34.6	

Compound	activity change, negative = growth inhibition [%]	Potency
Cn1c(=O)c2cc(S(=O)(=O)NCCC(=O)Nc3ccc(F)cc3F)ccc2n(C)c1=O	-27.1	
CCOC(=O)C1(S(=O)(=O)c2ccc(Cl)cc2)CCN(Cc2ccccc2)CC1	-22	
COc1cc(/C=C2/C(=O)NN(c3cccc(Cl)c3)C2=O)cc(Br)c1O	-2.28	
CCCOc1ccc(F)cc1-c1cc(C(=O)Nc2ccc(F)c(Cl)c2)[nH]n1		16.4 µM (active)
CN(C)C(CNC(=O)c1cccc(C#N)c1)c1ccco1 (centres undefined)	-2.74	
CCCCC(O)C1=C[N+](=O)CC=C1 (centres undefined)	-15.5	
O=C(Nc1cccc2ccccc12)NC1CC1	-14.7	
CC1(C(=O)O)CCN1C(=O)/C=C/c1ccccc1 (centres undefined)	-14.2	
COc1ccc(-n2c(O)c(C=NCC(c3ccco3)N3CCCC3)c3ccccc3c2=O)cc1OC (centres undefined)	-12.9	
Cc1nn(Cc2ccccc2)c(C)c1CNC(=O)c1ccc(F)c(S(=O)(=O)N2CCOCC2)c1	-29.9	
C(#CCN1CCOCC1)CCCN1CCOCC1	-4.04	
CC1C(C)N(C(=O)CCl)c2ccccc2N1C(=O)CCl (centres undefined)		0.58 µM (active)
CC1CC(C)CN(C(=O)C2CC(=O)N(c3ccc(F)cc3)C2)C1 (centres undefined)	-1.19	
COc1ccc(S(=O)(=O)NC(C)C(=O)N2CCCCCC2)cc1 (centres undefined)	12.3	
CC(=O)Nc1ccc(-c2ccnc3c2CC(C(=O)NC(C)C)O3)cc1 (centres undefined)	-21.1	
CCCS(=O)(=O)N1CCC(C(=O)NCCc2ccc(OC)c(OC)c2)CC1	-1.2	
CCCCCCCCCCCCC(NC(C)=O)(C(=O)OCC)C(=O)OCC		20.6 µM (active)
CCCN(CCC)C(=O)C1c2ccccc2Oc2ccccc21		25.9 µM (active)
CSC1=NCCN1C(=O)c1ccc(S(=O)(=O)N2CCOCC2)cc1	-6.06	
Cc1ccc(-c2nc3ccccn3c2Nc2c(C)cccc2C)o1		18.4 µM (active)
CCOc1ccc(NC(=O)CSc2c3c(nc4ccccc24)CCCC3)cc1		16.4 µM (active)
CCCc1cc(=O)oc2c(C)c(OC(C)C(=O)NCC(O)c3ccccc3)ccc12 (centres undefined)	-23.7	
CCn1nccc1C(=O)Nc1ccc(S(=O)(=O)NC23CC4CC(CC(C4)C2)C3)cc1		16.4 µM (active)
